PubChem BioAssay (NCATS)
Results filed as inconclusive are left out. Values without a mark were called inactive. Active and inactive are the calls of the source. The call rests on the fitted dose curve; in most records, active means well fitted inhibition curve with a large enough effect; inconclusive means small, poorly fitted or top-dose-only effect; inactive means flat fitted curve, though single readings scatter.

Each molecule was assayed on Zika virus NS2B-NS3 protease (linked construct) (assay: Confirmatory screen NINDS AMC qHTS for Zika virus inhibitors (AID 1347152; further: nearly all actives have a fitted effect of over 70% in size;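 on activity change, negative = inhibition: top concentration of the series differs between compounds; 0% = no-inhibitor control and -100% = no-enzyme control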)). Conditions: Purified linked NS2B-NS3, AMC substrate fluorescence; series mostly up to 56.6 µM; activity change, negative = inhibition: at the top concentration.
Outline: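 IC50s from 4-parameter Hill fits of percent inhibition, based on AMC fluorescence gain (340/450 nm) over 15 min with 10 microM Bz-Nle-KRR-AMC. Enzyme: 1 nM linked NS2B-NS3 in Tris-HCl pH 8.0; 15-min compound preincubation.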
Potency means the concentration at half of the fitted maximal effect.

Row | SMILES | activity change, negative = inhibition | Potency
1 | S=c1[nH]c(-c2ccccc2)cn1-c1ccccc1 | -1.61% | –
2 | O=C1NC(=O)/C(=C/c2ccc(-c3ccc(F)cc3O)o2)S1 | -4.39% | –
3 | Cn1c(=O)c2[nH]c(-c3ccccc3)nc2n(C)c1=O | – | 21.5 µM (active)
